The list is not random: actives were taken first. Their share in the collection is about 5.3%.
HP1b chromo inh = blocks HP1-beta chromodomain binding to methylated histone tails | Potency, µM (highest dose often 114 µM), actives largely listed as inhibitors | AlphaScreen HP1-beta / biotin-H3K9me3 peptide binding | 0.56% of 390,000 active | AID 540317 | P83916; note: nearly all actives have a fitted effect of over 70% in size
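HP1-beta protein (50 nM final) preincubated 30 min at room temperature with biotinylated H3(1-18)K9me3 peptide (50 nM) in PBS pH 7.4, 0.01% Tween-20, then compound added for 30 min. AlphaScreen streptavidin donor/nickel chelate acceptor beads (10 ug/mL final), 30 min dark, luminescence read.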
JMJD2A Tudor = JMJD2A Tudor domain (human) inhibition; 4.4% of 390,000 active; Potency, µM (highest dose often 114 µM), actives largely listed as inhibitors; AlphaScreen JMJD2A-Tudor / H3K4me3 peptide binding; O75164; note: nearly all actives have a fitted effect of over 50% in size
CtBP-E1A blk = CtBP/E1A binding inhibition; AlphaScreen GST-E1A/His-CtBP binding, 1536-well; hits give low values; activity change, % (concentration not given with the values); 0.49% of 340,000 active; in the data active = activity change below about -65%; inconclusive = mostly about -30% to -63%
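GST-E1A and His-tagged CtBP (125 nM each as 5X stock) were preincubated with pin-transferred compound for 2 h at 37 °C in the dark, then glutathione donor and nickel acceptor beads were added for 1 h before AlphaScreen reading.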
Six1-Eya2 inh = inhibitors of human Six1/Eya2 interaction. Q15475+O00167. AlphaScreen GST-Six1/His-Eya2 binding, biochemical; hits give low values. activity change, % (concentration not given with the values). 0.56% of 360,000 active. AID 651725; in the data active = activity change below about -65%; inconclusive = mostly about -30% to -63%
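Homogeneous AlphaScreen proximity assay pairing GST-Six1 with His-tagged Eya2 (added as 5X mix: 250 nM and 500 nM) in 50 mM Tris pH 8.0, 300 mM NaCl, 1 mM TCEP. Glutathione donor and nickel acceptor beads; 1 h, 37 °C, dark.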
BAZ2B inh = BAZ2B (human) inhibition. AlphaScreen BAZ2B-H3K14Ac peptide displacement. Potency, µM (titrated, usually from 114 µM), actives largely listed as inhibitors. 4.4% of 360,000 active; note: nearly all actives have a fitted effect of over 60% in size
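AlphaScreen displacement of biotin-H3(5-23)K14Ac peptide (50 nM final) from BAZ2B (50 nM final) in PBS pH 7.4, 0.01% Tween-20; complex preformed 30 min RT, then compounds (top 110 uM) 30 min RT, beads 20 min dark.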
TDP1 block = blocks human tyrosyl-DNA phosphodiesterase 1; Q9NUW8; recombinant TDP1, AlphaScreen DNA substrate cleavage; Potency, µM (doses to about 130 µM), actives largely listed as inhibitors; 0.28% of 350,000 active; AID 485290; note: nearly all actives have a fitted effect of over 40% in size
Target sequence (Q9NUW8 whole entry, looked up): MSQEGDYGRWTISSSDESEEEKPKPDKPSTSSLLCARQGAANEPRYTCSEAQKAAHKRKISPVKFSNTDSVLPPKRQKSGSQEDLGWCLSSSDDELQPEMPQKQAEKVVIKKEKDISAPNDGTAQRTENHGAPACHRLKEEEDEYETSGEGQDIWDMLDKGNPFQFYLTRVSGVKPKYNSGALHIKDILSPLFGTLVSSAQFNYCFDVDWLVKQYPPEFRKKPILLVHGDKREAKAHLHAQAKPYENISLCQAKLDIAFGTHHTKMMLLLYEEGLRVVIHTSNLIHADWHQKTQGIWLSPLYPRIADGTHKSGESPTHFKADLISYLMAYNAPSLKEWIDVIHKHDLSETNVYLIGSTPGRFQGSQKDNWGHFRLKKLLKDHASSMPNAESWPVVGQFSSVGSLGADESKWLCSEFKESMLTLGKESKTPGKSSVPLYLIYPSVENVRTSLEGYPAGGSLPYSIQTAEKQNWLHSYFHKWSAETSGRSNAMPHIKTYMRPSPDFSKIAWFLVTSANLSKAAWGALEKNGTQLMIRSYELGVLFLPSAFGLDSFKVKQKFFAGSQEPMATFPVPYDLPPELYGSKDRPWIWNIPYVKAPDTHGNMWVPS
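E. coli-derived human Tdp1, 1 nM final. Cpd preinc 15 min RT; substrate 15 nM final, 5 min RT; AS bead mix 10 ug/ml final, 10 min RT. Signal loss = tyrosine-FITC cleavage. No-enzyme wells = max signal.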
Each line names hits and unclear results; the compound was inactive in the other large screens. Unless noted, calls come from the whole dose curve; as a rule, active = well fitted inhibition curve with a large enough effect; inconclusive = small, poorly fitted or top-dose-only effect; inactive = no such curve, though single readings can be large or run the other way.

CNc1ccc(Br)cc(C(=O)/C=C/c2cccc(OC)c2OC)c1=O	BAZ2B inh 39.8µM
CCOC(=O)c1sc(NC(=O)c2cncc(Br)c2)nc1C	none (no result: HP1b chromo inh, JMJD2A Tudor, CtBP-E1A blk, Six1-Eya2 inh)
COCCNC(=O)c1c(NC(=O)c2cc(=O)c3cc(Cl)ccc3o2)sc2c1CCCC2	none (no result: CtBP-E1A blk, Six1-Eya2 inh)
Oc1ccc(Br)cc1/C=N/Nc1ncc(-c2ccccc2)cn1	none
CCOC(=O)c1sc(NCCNc2nc(C)c(C(=O)OCC)s2)nc1C	JMJD2A Tudor 50.1µM
COC(=O)C=P(c1ccccc1)(c1ccccc1)c1ccccc1	none (no result: HP1b chromo inh, JMJD2A Tudor, CtBP-E1A blk, Six1-Eya2 inh, BAZ2B inh)
COc1ccc(CNC(=O)COC(=O)c2cc(-c3ccco3)nc3ccccc23)cc1	BAZ2B inh 50µM (no result: HP1b chromo inh, JMJD2A Tudor, CtBP-E1A blk, Six1-Eya2 inh)
CCN1CCN(C2=C(NS(=O)(=O)c3ccc(NC(C)=O)cc3)C(=O)c3ccccc3C2=O)CC1	BAZ2B inh inconclusive (no result: CtBP-E1A blk)
CCOC(=O)CSC1=C(C#N)C(c2ccccc2)C(C(C)=O)=C(C)N1 (stereo not drawn)	JMJD2A Tudor inconclusive
CCOC(=O)C1Nc2ccccc2C2C(O)C(O)CC12 (stereo not drawn)	JMJD2A Tudor 50.1µM (no result: BAZ2B inh, TDP1 block)
CC1CCc2[nH]nc(C(=O)O)c2C1 (stereo not drawn)	JMJD2A Tudor 31.6µM, BAZ2B inh inconclusive
CCN(CC)CCOC(=O)c1ccc(N/C=C(/C#N)c2nc(-c3cc4ccccc4oc3=O)cs2)cc1	HP1b chromo inh 17.8µM, JMJD2A Tudor inconclusive (no result: TDP1 block)
Cc1cc2c(s1)c1cnn(Cc3c(C)cc(F)cc3C)c(=O)c1n2C	none (no result: HP1b chromo inh, CtBP-E1A blk, Six1-Eya2 inh, BAZ2B inh, TDP1 block)
COc1ccc(COC(=O)N/N=C2/C[C@@H](O)[C@@H](O)[C@@H]3[C@@H]4C(=O)N(C[C@@H]5CCCO5)C(=O)[C@H]4CC[C@H]23)cc1	none (no result: HP1b chromo inh, JMJD2A Tudor, CtBP-E1A blk, Six1-Eya2 inh, BAZ2B inh)
O=C1C=CC(=O)N1c1ccc2ccccc2c1	HP1b chromo inh inconclusive, JMJD2A Tudor 17.8µM (no result: BAZ2B inh, TDP1 block)
CC(C)(C)c1ccc(C2Sc3ccccc3NC3=C2C(=O)c2ccccc23)cc1 (stereo not drawn)	HP1b chromo inh inconclusive, JMJD2A Tudor 25.1µM, BAZ2B inh 8.91µM (no result: CtBP-E1A blk, Six1-Eya2 inh)
COc1ccc(-c2cc(C(=O)OCC(=O)N(C)C)c3ccccc3n2)cc1	none
Cc1ccc(NC(=O)c2ccc(NC(=O)N3CCSc4nc(C)cc(C)c43)cc2)c(Cl)c1	none (no result: CtBP-E1A blk, Six1-Eya2 inh)
Cn1cnc(S(=O)(=O)N2CCC(C(=O)NCc3ccccc3)CC2)c1	BAZ2B inh inconclusive (no result: CtBP-E1A blk, Six1-Eya2 inh)
N#Cc1ccccc1-c1ccc2ncnc(N3CCNCC3)c2c1	none (no result: HP1b chromo inh, JMJD2A Tudor, CtBP-E1A blk, Six1-Eya2 inh, BAZ2B inh)
O=c1c2ccccc2cnn1Cc1n[nH]c(=S)n1-c1ccccc1Cl	JMJD2A Tudor 31.6µM
C(=NNc1ccc2ccccc2n1)c1ccccn1	CtBP-E1A blk -69.0, Six1-Eya2 inh -69.0 (no result: HP1b chromo inh, JMJD2A Tudor, BAZ2B inh, TDP1 block)
CC(=O)C1=C(C)NC(SCC(=O)c2ccccc2)=C(C#N)C1CC(C)C (stereo not drawn)	JMJD2A Tudor 56.2µM, BAZ2B inh inconclusive
Cc1ccc(/C=C2\SC(=S)N(CCCC(=O)Nc3cccc(C(=O)O)c3)C2=O)cc1	HP1b chromo inh inconclusive, JMJD2A Tudor 39.8µM
c1cnc2nc3c4ccccc4c4ccccc4c3nc2c1	JMJD2A Tudor inconclusive, CtBP-E1A blk inconclusive, Six1-Eya2 inh inconclusive (no result: BAZ2B inh, TDP1 block)
COc1ccccc1/C=C/C(=O)OC(C)CN1CCOCC1 (stereo not drawn)	JMJD2A Tudor inconclusive
COc1ccc(CNC(=O)COC(=O)c2cc(C)nc3ccccc23)cc1	none (no result: BAZ2B inh)
O=C(c1ccc(Cl)c(S(=O)(=O)N2CCCC2)c1)N1CCN(c2ccccc2)CC1	HP1b chromo inh inconclusive, JMJD2A Tudor 12.6µM
Cc1ccc(S(=O)(=O)Nc2cc(Cl)c(O)c3ncccc23)cc1	HP1b chromo inh 79.4µM, JMJD2A Tudor 22.4µM, CtBP-E1A blk -89.0, Six1-Eya2 inh -90.1, BAZ2B inh 8.91µM
CC1CCN(C2=C(NS(=O)(=O)c3ccc(Br)cc3)C(=O)c3ccccc3C2=O)CC1	HP1b chromo inh 6.31µM, JMJD2A Tudor 8.91µM, Six1-Eya2 inh -84.3, BAZ2B inh 4.47µM (no result: CtBP-E1A blk)
CC(C)CNC(=O)C(=O)NNC(=O)C1CCCCC1	JMJD2A Tudor inconclusive
Cc1cc2n(n1)SC(Nc1ccc(F)cc1)N2 (stereo not drawn)	JMJD2A Tudor 20µM
Cc1ccc(NC(=O)Nc2nnc(N3CCCC3)s2)c(C)c1	none (no result: CtBP-E1A blk, Six1-Eya2 inh)
CCOC(=O)c1ccc(NS(=O)(=O)c2ccc(Br)s2)cc1	none (no result: CtBP-E1A blk, Six1-Eya2 inh)
Fc1ccc(-c2nc(-c3cccs3)c(-c3cccs3)[nH]2)cc1	none (no result: CtBP-E1A blk, Six1-Eya2 inh)
CCOc1ccc(NC(=O)CC2C(=O)N(c3ccc(C)cc3)C(=O)N2C2CCCCC2)cc1 (stereo not drawn)	none (no result: CtBP-E1A blk, Six1-Eya2 inh)
CCN(CC)CCOC(=O)c1ccc(N/C=C(/C#N)c2nc(-c3ccc4c(c3)OCO4)cs2)cc1	HP1b chromo inh 31.6µM, JMJD2A Tudor 39.8µM, BAZ2B inh inconclusive (no result: TDP1 block)
O=[S+]([O-])(NC[C@H]1CCC[C@H](CN[S+](=O)([O-])c2c(F)cccc2F)C1)c1ccc2c(c1)OCCO2	none (no result: HP1b chromo inh, CtBP-E1A blk, Six1-Eya2 inh, BAZ2B inh, TDP1 block)
Cc1cnc(NC(=O)CSc2ncc(-c3ccccc3)n2Cc2ccco2)s1	JMJD2A Tudor inconclusive, Six1-Eya2 inh inconclusive, BAZ2B inh 22µM
O=C1C=CC(=O)N1c1ccc(Nc2ccccc2)cc1	HP1b chromo inh inconclusive, JMJD2A Tudor 50.1µM, CtBP-E1A blk inconclusive (no result: BAZ2B inh, TDP1 block)
